Experimental data taken from the supplement of paper PMC4466140.

B1: unnamed (peptide)
chain: SLSRRRFSLPSMPNV

Target: AgAbp1
Experiment: SPOT peptide array binding signal intensity (averaged, normalized) (arbitrary units (background-subtracted, floor 0; scale differs between SH3 domains)); higher = stronger binding of the SH3 domain to the peptide
Summary of the method: (§1)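 The binding signal is the normalized, background-subtracted spot intensity averaged over replicates; its arbitrary units differ between domains. It was obtained by incubating 10 μg/ml GST-fused SH3 domains from four yeast species overnight at 4°C in TBS-based blocking buffer on cellulose membranes with synthetic 15-mer peptides, cysteines replaced by serines, then detecting with anti-GST antibody, HRP anti-mouse secondary and luminol.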

Binder | SPOT peptide array binding signal intensity
B1 | 83.5

Target: AgBbc1
Experiment: as above
Summary of the method: as §1

Binder | SPOT peptide array binding signal intensity
B1 | 114

Target: AgBem1-D1
Experiment: as above
Summary of the method: as §1

Binder | SPOT peptide array binding signal intensity
B1 | 418

Target: AgBzz1-D1
Experiment: as above
Summary of the method: as §1

Binder | SPOT peptide array binding signal intensity
B1 | 44.5

Target: AgBzz1-D2
Experiment: as above
Summary of the method: as §1

Binder | SPOT peptide array binding signal intensity
B1 | 72.5

Target: AgCyk3
Experiment: as above
Summary of the method: as §1

Binder | SPOT peptide array binding signal intensity
B1 | 6.5

Target: AgFus1
Experiment: as above
Summary of the method: as §1

Binder | SPOT peptide array binding signal intensity
B1 | 404

Target: AgHof1
Experiment: as above
Summary of the method: as §1

Binder | SPOT peptide array binding signal intensity
B1 | 158

Target: AgHse1
Experiment: as above
Summary of the method: as §1

Binder | SPOT peptide array binding signal intensity
B1 | 1010

Target: AgLsb1
Experiment: as above
Summary of the method: as §1

Binder | SPOT peptide array binding signal intensity
B1 | 1240

Target: AgLsb4
Experiment: as above
Summary of the method: as §1

Binder | SPOT peptide array binding signal intensity
B1 | 41.5

Target: AgMyo5
Experiment: as above
Summary of the method: as §1

Binder | SPOT peptide array binding signal intensity
B1 | 3

Target: AgNbp2
Experiment: as above
Summary of the method: as §1

Binder | SPOT peptide array binding signal intensity
B1 | 97.5

Target: AgRvs167
Experiment: as above
Summary of the method: as §1

Binder | SPOT peptide array binding signal intensity
B1 | 5

Target: AgSho1
Experiment: as above
Summary of the method: as §1

Binder | SPOT peptide array binding signal intensity
B1 | 28

Target: AgSla1-D1-D2
Experiment: as above
Summary of the method: as §1

Binder | SPOT peptide array binding signal intensity
B1 | 60

Target: AgSla1-D3
Experiment: as above
Summary of the method: as §1

Binder | SPOT peptide array binding signal intensity
B1 | 6

Target: CaAbp1-D1
Experiment: as above
Summary of the method: as §1

Binder | SPOT peptide array binding signal intensity
B1 | 872

Target: CaAbp1-D2
Experiment: as above
Summary of the method: as §1

Binder | SPOT peptide array binding signal intensity
B1 | 370

Target: CaBbc1
Experiment: as above
Summary of the method: as §1

Binder | SPOT peptide array binding signal intensity
B1 | 471

Target: CaBem1-D1
Experiment: as above
Summary of the method: as §1

Binder | SPOT peptide array binding signal intensity
B1 | 112

Target: CaBzz1-D1
Experiment: as above
Summary of the method: as §1

Binder | SPOT peptide array binding signal intensity
B1 | 183

Target: CaBzz1-D2
Experiment: as above
Summary of the method: as §1

Binder | SPOT peptide array binding signal intensity
B1 | 189

Target: CaCyk3
Experiment: as above
Summary of the method: as §1

Binder | SPOT peptide array binding signal intensity
B1 | 87.5

Target: CaFus1
Experiment: as above
Summary of the method: as §1

Binder | SPOT peptide array binding signal intensity
B1 | 1080

Target: CaHof1
Experiment: as above
Summary of the method: as §1

Binder | SPOT peptide array binding signal intensity
B1 | 0.5

Target: CaHse1
Experiment: as above
Summary of the method: as §1

Binder | SPOT peptide array binding signal intensity
B1 | 62.8

Target: CaLsb1
Experiment: as above
Summary of the method: as §1

Binder | SPOT peptide array binding signal intensity
B1 | 13

Target: CaLsb4
Experiment: as above
Summary of the method: as §1

Binder | SPOT peptide array binding signal intensity
B1 | 52.5

Target: CaMyo5
Experiment: as above
Summary of the method: as §1

Binder | SPOT peptide array binding signal intensity
B1 | 14.5

Target: CaNbp2
Experiment: as above
Summary of the method: as §1

Binder | SPOT peptide array binding signal intensity
B1 | 282

Target: CaRvs167
Experiment: as above
Summary of the method: as §1

Binder | SPOT peptide array binding signal intensity
B1 | 27

Target: CaRvs167-3
Experiment: as above
Summary of the method: as §1

Binder | SPOT peptide array binding signal intensity
B1 | 152

Target: CaSho1
Experiment: as above
Summary of the method: as §1

Binder | SPOT peptide array binding signal intensity
B1 | 477

Target: CaSla1-D1-D2
Experiment: as above
Summary of the method: as §1

Binder | SPOT peptide array binding signal intensity
B1 | 471

Target: CaSla1-D3
Experiment: as above
Summary of the method: as §1

Binder | SPOT peptide array binding signal intensity
B1 | 133

Target: ScAbp1
Experiment: as above
Summary of the method: as §1

Binder | SPOT peptide array binding signal intensity
B1 | 94

Target: ScBbc1
Experiment: as above
Summary of the method: as §1

Binder | SPOT peptide array binding signal intensity
B1 | 26.5

Target: ScBem1-D1
Experiment: as above
Summary of the method: as §1

Binder | SPOT peptide array binding signal intensity
B1 | 28

Target: ScBzz1-D1
Experiment: as above
Summary of the method: as §1

Binder | SPOT peptide array binding signal intensity
B1 | 54

Target: ScBzz1-D2
Experiment: as above
Summary of the method: as §1

Binder | SPOT peptide array binding signal intensity
B1 | 29.5

Target: ScCyk3
Experiment: as above
Summary of the method: as §1

Binder | SPOT peptide array binding signal intensity
B1 | 192

Target: ScFus1
Experiment: as above
Summary of the method: as §1

Binder | SPOT peptide array binding signal intensity
B1 | 256

Target: ScHof1
Experiment: as above
Summary of the method: as §1

Binder | SPOT peptide array binding signal intensity
B1 | 3

Target: ScHse1
Experiment: as above
Summary of the method: as §1

Binder | SPOT peptide array binding signal intensity
B1 | 1590

Target: ScLsb1
Experiment: as above
Summary of the method: as §1

Binder | SPOT peptide array binding signal intensity
B1 | 348

Target: ScLsb2
Experiment: as above
Summary of the method: as §1

Binder | SPOT peptide array binding signal intensity
B1 | 42

Target: ScLsb3
Experiment: as above
Summary of the method: as §1

Binder | SPOT peptide array binding signal intensity
B1 | 181

Target: ScLsb4
Experiment: as above
Summary of the method: as §1

Binder | SPOT peptide array binding signal intensity
B1 | 9.5

Target: ScMyo3
Experiment: as above
Summary of the method: as §1

Binder | SPOT peptide array binding signal intensity
B1 | 9.5

Target: ScMyo5
Experiment: as above
Summary of the method: as §1

Binder | SPOT peptide array binding signal intensity
B1 | 9.25

Target: ScNbp2
Experiment: as above
Summary of the method: as §1

Binder | SPOT peptide array binding signal intensity
B1 | 350

Target: ScPex13
Experiment: as above
Summary of the method: as §1

Binder | SPOT peptide array binding signal intensity
B1 | 38

Target: ScRvs167
Experiment: as above
Summary of the method: as §1

Binder | SPOT peptide array binding signal intensity
B1 | 37.3

Target: ScSho1
Experiment: as above
Summary of the method: as §1

Binder | SPOT peptide array binding signal intensity
B1 | 743

Target: ScSla1-D1-D2
Experiment: as above
Summary of the method: as §1

Binder | SPOT peptide array binding signal intensity
B1 | 636

Target: ScSla1-D3
Experiment: as above
Summary of the method: as §1

Binder | SPOT peptide array binding signal intensity
B1 | 97.8

Target: SpAbp1-D1
Experiment: as above
Summary of the method: as §1

Binder | SPOT peptide array binding signal intensity
B1 | 416

Target: SpBbc1
Experiment: as above
Summary of the method: as §1

Binder | SPOT peptide array binding signal intensity
B1 | 8

Target: SpBzz1-D1
Experiment: as above
Summary of the method: as §1

Binder | SPOT peptide array binding signal intensity
B1 | 311

Target: SpBzz1-D2
Experiment: as above
Summary of the method: as §1

Binder | SPOT peptide array binding signal intensity
B1 | 1.75

Target: SpCyk3
Experiment: as above
Summary of the method: as §1

Binder | SPOT peptide array binding signal intensity
B1 | 18

Target: SpHof1
Experiment: as above
Summary of the method: as §1

Binder | SPOT peptide array binding signal intensity
B1 | 248

Target: SpHof1-2
Experiment: as above
Summary of the method: as §1

Binder | SPOT peptide array binding signal intensity
B1 | 58.5

Target: SpHof1-3
Experiment: as above
Summary of the method: as §1

Binder | SPOT peptide array binding signal intensity
B1 | 440

Target: SpHse1
Experiment: as above
Summary of the method: as §1

Binder | SPOT peptide array binding signal intensity
B1 | 662

Target: SpLsb1
Experiment: as above
Summary of the method: as §1

Binder | SPOT peptide array binding signal intensity
B1 | 270

Target: SpLsb4
Experiment: as above
Summary of the method: as §1

Binder | SPOT peptide array binding signal intensity
B1 | 106

Target: SpMyo1
Experiment: as above
Summary of the method: as §1

Binder | SPOT peptide array binding signal intensity
B1 | 15.5

Target: SpNbp2
Experiment: as above
Summary of the method: as §1

Binder | SPOT peptide array binding signal intensity
B1 | 235

Target: SpPex13
Experiment: as above
Summary of the method: as §1

Binder | SPOT peptide array binding signal intensity
B1 | 49

Target: SpRvs167
Experiment: as above
Summary of the method: as §1

Binder | SPOT peptide array binding signal intensity
B1 | 14

Target: SpSla1-D1-D2
Experiment: as above
Summary of the method: as §1

Binder | SPOT peptide array binding signal intensity
B1 | 5

Target: SpSla1-D3
Experiment: as above
Summary of the method: as §1

Binder | SPOT peptide array binding signal intensity
B1 | 19
